From PubChem BioAssay AID1851 (National Center for Advancing Translational Sciences (NCATS), 2009)
“And” between values parts separate entries of the source, which are not always exact repeats. Equal entries are not always repeated. Hit rate of the full screen: of about 16,000 compounds, about 5,700 (36%) were called active. Another 24% or so got no clear call; they are omitted. Calls follow the shape of the dose curve; as a rule, active = well fitted curve in the direction sought with a large enough effect; inconclusive = small, poorly fitted or top-dose-only effect, or effect the other way; inactive = no such curve, though single readings can be large or run the other way. The list shows a part of the results. A structure can be active in one record and inactive in another.

target: Cytochrome P450 1A2 (Homo sapiens) (UniProt P05177); experiment: Cytochrome panel assay with activity outcomes; conditions: recombinant CYP, pro-luciferin dealkylation, luminescence, p450-cyp1a2; series mostly up to 57.1 µM
Sequence (P05177 whole entry, looked up): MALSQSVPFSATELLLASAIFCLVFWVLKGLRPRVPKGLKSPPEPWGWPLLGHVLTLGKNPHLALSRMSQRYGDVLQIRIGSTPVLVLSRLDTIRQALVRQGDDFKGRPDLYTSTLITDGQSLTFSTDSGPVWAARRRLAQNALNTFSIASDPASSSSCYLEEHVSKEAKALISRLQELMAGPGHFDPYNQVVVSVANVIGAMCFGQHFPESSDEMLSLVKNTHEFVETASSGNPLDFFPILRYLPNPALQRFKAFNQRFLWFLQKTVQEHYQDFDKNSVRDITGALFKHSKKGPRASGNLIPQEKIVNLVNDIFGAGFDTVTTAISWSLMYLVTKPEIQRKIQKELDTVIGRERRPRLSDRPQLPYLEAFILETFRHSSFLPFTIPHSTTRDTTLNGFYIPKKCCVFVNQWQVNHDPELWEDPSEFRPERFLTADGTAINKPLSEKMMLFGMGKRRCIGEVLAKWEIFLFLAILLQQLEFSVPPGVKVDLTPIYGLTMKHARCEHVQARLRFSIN
% is scaled to controls: 0 for no effect and ±100 for the full control effect.

Row | SMILES | AC50 | activity, negative = inhibition
1 | COc1ccc(Nc2ncc3c(n2)CC(c2ccc(C)cc2)CC3=O)cc1 (stereo not drawn) | 14.1 µM (active) | –
2 | CC(C)=CCC/C(C)=C/CO/N=C1/C[C@@H](O)[C@@H](O)[C@@H]2[C@H]3C(=O)N(c4ccc(F)cc4F)C(=O)[C@@H]3CC[C@@H]12 | – | 8.54% [at 11.4 µM] (inactive)
3 | CCOC(=S)SCC(=O)O | – | -12.2% [at 11.4 µM] (inactive)
4 | O=C(O)[C@@H]1[C@@H]2C[C@H]([C@@H](Br)[C@H]2N2C(=O)CCC2=O)[C@@H]1C(=O)O | – | -15.8% [at 2.29 µM] (inactive)
5 | CSc1nc2ccccc2cc1/C=C(\C#N)c1ccc(Cl)cc1Cl | 1.78 µM (active) | –
6 | C=CCOc1ccc2cccc(/C=N/NC(=O)c3cc4cc([N+](=O)[O-])ccc4s3)c2c1 | 2.24 µM (active) | –
7 | Cc1cc(Oc2ccccc2)nc(-c2ccccc2)n1 | 1.58 µM (active) | –
8 | COc1ccc(-n2c(=O)c(CCc3ccccc3)nc3cnc(OC)nc32)cc1 | 15.8 µM (active) | –
9 | CCn1c(SCC(=O)c2ccc3ccccc3c2)nnc1-c1cccs1 | 3.55 µM (active) | –
10 | CCn1c(-c2ccccc2Cl)nn(CC(=O)Nc2ccccc2OC)c1=S | inactive | –
11 | O=C(O)Cn1c(-c2ccccc2)nc2ccccc21 | inactive | –
12 | Cn1cccc1C(=O)N1CCC[C@@]2(CCN(Cc3ccc(C#N)cc3)C2)C1 | inactive | –
13 | Cc1c(Cl)c([N+](=O)[O-])nn1Cc1ccc(C(=O)N/N=C\c2cccc(Br)c2)o1 | 3.16 µM (active) | –
14 | O=C(Nc1cccc(C(F)(F)F)c1)c1n[nH]c(Cn2cncn2)n1 | 0.126 µM (active) | –
15 | NS(=O)(=O)c1ccc(CCNC(=O)C2CCCN2C(=O)OCc2ccccc2)cc1 (stereo not drawn) | inactive | –
16 | COc1ccccc1CN1CCC2(CC1)CCN(C(=O)c1ccco1)CC2 | inactive | –
17 | CC(SCc1cn2cc(Cl)ccc2n1)C(=O)O (stereo not drawn) | inactive | –
18 | CCOc1ccc(N(C(C)C(=O)NC(C)CC)S(C)(=O)=O)cc1 (stereo not drawn) | inactive | –
19 | CCCC/C=C/C(NC(=O)c1ccco1)c1ccccc1 (stereo not drawn) | 5.01 µM (active) | –
20 | Cn1c(=O)c2c(ncn2CCO)n(C)c1=O | inactive | –
21 | Cn1cnc2c(NC3CCCC3)ncnc21 | 12.6 µM (active) | –
22 | Cc1cc(N)c2ccccc2[n+]1CCCCCCCCCC[n+]1c(C)cc(N)c2ccccc21 | inactive | –
23 | O=C1[C@H]2[C@H]3[C@H](O)[C@H](O)C/C(=N/OC[C@@H](O)COCc4ccco4)[C@H]3CC[C@@H]2C(=O)N1C[C@@H]1CCCO1 | – | -17.3% [at 11.4 µM] (inactive)
24 | CCCCN(Cc1ccccc1)C(=O)c1cnc2n(c1=O)CCS2 | inactive | –
25 | Cc1noc(C)c1C(=O)N1CCC2(CCCN(Cc3nccs3)C2)CC1 | inactive | –

Row | SMILES | AC50 | activity, negative = inhibition
26 | CCOC(=O)COc1c(C=O)cc(Br)cc1OC | 4.47 µM (active) | –
27 | Cc1noc(C)c1C(=O)N1CCC2(CCN(Cc3ccncc3)CC2)CC1 | inactive | –
28 | Nc1nc(SCC(=O)Nc2ccccc2Sc2ccc(Cl)cc2)n[nH]1 | inactive | –
29 | Clc1ccc(/C=N/Nc2nnc(-c3ncc[nH]3)c3ccccc23)cc1 | 0.2 µM (active) | –
30 | COc1ncc2nc(-c3cccs3)c(=O)n(-c3ccccc3)c2n1 | 2 µM (active) | –
31 | C[C@]1(O)CC[C@H]2[C@H]3CC=C4N5CCN=C5CC[C@@]4(C)[C@H]3CC[C@@]21C | – | -12.8% [at 2.29 µM] (inactive)
32 | Cc1cccc(Nc2ccncc2S(=O)(=O)NC(=O)NC(C)C)c1 | inactive | –
33 | O=C(CCNS(=O)(=O)c1ccc2c(c1)CCC(=O)N2)NCc1ccc2c(c1)OCO2 | inactive | –
34 | Cc1cc2nc(SCCOC(=O)Nc3ccc(Cl)cc3)nc(C)c2cc1C | 1.41 µM (active) | –
35 | CN(C)C(N)=NCCC[C@H](N)C(=O)O | inactive | –
36 | COc1ccc2sc3ccccc3c(=O)c2c1OC | 3.55 µM (active) | –
37 | C=CCN(CC=C)CC(O)Cn1c2ccccc2c2ccccc21 (stereo not drawn) | 2 µM (active) | –
38 | N#Cc1cc2nc(O)c(O)nc2cc1[N+](=O)[O-] | inactive and 39.8 µM (active) | –
39 | COc1cccc(N(C(=O)Cn2nnc(-c3ccc(C)cc3)n2)C(C(=O)NC(C)(C)C)c2c[nH]c3ccccc23)c1 (stereo not drawn) | inactive | –
40 | CCN(CC)CCOC(=O)C1(c2ccc([N+](=O)[O-])cc2)CCCC1 | 3.16 µM (active) | –
41 | Cc1cc(F)ccc1S(=O)(=O)Nc1ccccc1C(=O)Nc1ccccc1N1CCOCC1 | inactive | –
42 | CCC(CC)c1nnc(NC(=O)COc2ccc3c(C)cc(=O)oc3c2)s1 | inactive | –
43 | CC(=O)Nc1ccc(NC(=O)c2ccccc2CC[N+](=O)[O-])cc1 | inactive | –
44 | CC(=O)N1CCC2(CCCN(c3ncccn3)C2)CC1 | inactive | –
45 | Oc1cc2c(cc1O)[C@H](c1ccccc1)CNCC2 | inactive | –
46 | C=CCn1c(C)cc(C(=O)CN2C(=O)c3ccccc3C2=O)c1C | inactive | –
47 | C#CCCCO/N=C1/C[C@@H](O)[C@@H](O)[C@@H]2[C@@H]3C(=O)N([C@@H](C)c4ccccc4)C(=O)[C@H]3CC[C@H]12 | – | 0.735% [at 11.4 µM] (inactive)
48 | Cc1ccc([N+](=O)[O-])cc1N=C(c1cccc([N+](=O)[O-])c1)N1CCOCC1 | inactive | –
49 | CC1(C)CC(=O)C(C=NCCN2CCN(C(=S)Nc3ccc(F)cc3)CC2)=C(O)C1 | inactive | –
50 | O=C(NCc1cn(-c2ccccc2)nc1-c1ccccc1)c1cc([N+](=O)[O-])cc([N+](=O)[O-])c1 | inactive | –

Row | SMILES | AC50 | activity, negative = inhibition
51 | Clc1cccc(Oc2cnc3ccccc3n2)c1 | 2.51 µM (active) | –
52 | OCCN(CCO)c1ncnc2nc[nH]c12 | – | -9.2% [at 11.4 µM] (inactive)
53 | NC1=NC(=O)/C(=C/c2cccs2)S1 | 1.41 µM (active) | –
54 | O=C1[C@H]2[C@H]3[C@H](O)[C@H](O)C/C(=N/OC[C@@H](O)COCc4ccco4)[C@H]3CC[C@@H]2C(=O)N1Cc1ccc2c(c1)OCO2 | – | 6.71% [at 11.4 µM] (inactive)
55 | CCCn1c2c(c(O)c(C(=O)NCc3ccccc3)c1=O)CCCC2 | 1.26 µM (active) | –
56 | CCCCCc1nnc(NC(=O)C(=O)OCC)s1 | inactive | –
57 | NC(=O)c1cc[n+](CC2=C(C(=O)O)N3C(=O)[C@@H](NC(=O)[C@H](c4ccccc4)S(=O)(=O)[O-])[C@@H]3SC2)cc1 | inactive | –
58 | COc1ccc(C(=O)N2CCC3(CCN(Cc4ccccc4OC)CC3)CC2)cc1 | inactive | –
59 | O=C(O)CCc1ccc(-c2ccc(Cl)cc2)n1CCC(=O)O | inactive | –
60 | O=C(NCC(=O)N(c1ccccc1)C(C(=O)NC1CCCC1)c1cccnc1)c1cccs1 (stereo not drawn) | inactive | –
61 | Cc1ccccc1C(C(=O)NC1CCCC1)N(C(=O)Cc1cccs1)c1ccc2c(c1)OCCO2 (stereo not drawn) | inactive | –
62 | Cc1onc(-c2ccccc2Cl)c1C(=O)NCC(=O)O | inactive | –
63 | CCOC(=O)C1CCCN(C(=O)c2sc3nc(-c4ccc(OC)cc4)cn3c2C)C1 (stereo not drawn) | 20 µM (active) | –
64 | O=C1NCC2(CCN(CCc3ccccc3)CC2)O1 | inactive | –
65 | CO[C@H]1COC(=O)CCC[C@H](C)[C@H](OC)COC(=O)C/C=C\[C@@H]1C | – | -3.93% [at 11.4 µM] (inactive)
66 | O=C(NCc1ccc(F)cc1)C1CCN(S(=O)(=O)N2CCCCC2)CC1 | inactive | –
67 | COc1cccc(-c2cncnc2NCc2cccc(C)c2)c1 | 2 µM (active) | –
68 | COc1cc(/C=N/NC(=O)c2cccs2)ccc1OCc1ccccc1 | 0.794 µM (active) | –
69 | CCN1C(=O)[C@H]2[C@H]3[C@H](O)[C@H](O)C/C(=N/OCC[C@H]4C=C[C@H](OC(C)=O)[C@@H](COC(C)=O)O4)[C@@H]3CC[C@@H]2C1=O | – | -1.02% [at 11.4 µM] (inactive)
70 | CC(=O)N[C@@H](C(=O)O)C(C)(C)SN=O | inactive | –
71 | COc1ccc(CC(=O)NC(=S)Nc2ccc(S(=O)(=O)NC(C)(C)C)cc2)cc1 | inactive | –
72 | O=C(Nc1cccc2[nH]ncc12)c1ccc(F)cc1 | 7.08 µM (active) | –
73 | N#Cc1c(-c2ccccc2)cc(-c2ccccc2)nc1SCc1nnc(-c2ccccc2)o1 | inactive | –
74 | O=[N+]([O-])c1cc2c(cc1C=Nc1ccccc1)OCO2 | 2.82 µM (active) | –
75 | Cc1[nH]n(C(C)(C)C)c(=O)c1Sc1ccccc1 | inactive | –

Row | SMILES | AC50 | activity, negative = inhibition
76 | CO/N=C(/CNC(=O)c1ccc(Cl)cc1Cl)c1ccc(Cl)cc1 | 2.51 µM (active) | –
77 | O=S(=O)(c1ccccc1)N1CCC2(CCCN(Cc3ccncc3)C2)CC1 | 12.6 µM (active) | –
78 | CCC(NC(=O)c1ccccc1NC(=O)c1ccco1)C(=O)NC1CCCCC1 (stereo not drawn) | inactive | –
79 | CC(C)CCNC1=NCCCCC1 | inactive | –
80 | NCCNc1ncnc2ccc(Cl)cc12 | 1 µM (active) | –
81 | O=C(O)/C=C/C(=O)Nc1ccc(F)cc1F | inactive | –
82 | CCSc1nnc(NC(=O)C(C(F)(F)F)C(F)(F)F)s1 | 15.8 µM (active) | –
83 | CC(C)C(=O)NC(=S)Nc1ccccc1C(=O)Nc1ccccc1 | 6.31 µM (active) | –
84 | CCN1CCN(c2cc(=O)n(-c3cc(Cl)ccc3C)c(=O)[nH]2)CC1 | inactive | –
85 | COc1ccc(OC)c(/C=N/NC(=O)c2csc3ccccc23)c1 | 3.16 µM (active) | –
86 | COCCNC(=O)COc1ccc(OCCNC[C@@H](O)COc2ccccc2)cc1 | inactive | –
87 | COC(=O)C1=C(C)NC(C)=C(C(=O)OCCSc2ccccc2)[C@@H]1C | 0.794 µM (active) | –
88 | N#Cc1ccc(C(c2nnnn2Cc2ccccc2)N2CCCC2)cc1 (stereo not drawn) | inactive | –
89 | O=C(Nc1ccccc1C(=O)NCCc1ccccc1)c1ccco1 | 5.01 µM (active) | –
90 | N=C1[C@@H](O)[C@]2(I)c3ccccc3N3C(=N)[C@H](O)[C@@H]4c5ccccc5N1[C@@H]4[C@@H]32 | 2.51 µM (active) | –
91 | COc1ccc2oc(C(=O)c3ccccc3)c(N)c2c1 | 1.26 µM (active) | –
92 | COc1cccc(-c2cc(C(F)(F)F)nc(N3CCN(c4ccccc4)CC3)n2)c1 | 12.6 µM (active) | –
93 | CCCCCC(=O)N1CC2(CC(c3cccc(NC(=O)c4ccccc4)c3)=NO2)C[C@@H]1C(N)=O (stereo partly drawn) | inactive | –
94 | Cc1ccc(OCC(=O)NNC(=O)C2CCN(c3ncccn3)CC2)cc1 | inactive | –
95 | O=C(CCCNS(=O)(=O)c1cccc2nsnc12)NCCc1ccccc1 | 25.1 µM (active) | –
96 | COc1ccc(/C=C2\N=C(SC)N(C)C2=O)cc1 | 1.78 µM (active) | –
97 | Cn1ccnc1C[C@@](C)(O)c1ccccc1 | – | -14.2% [at 11.4 µM] (inactive)
98 | CCOc1cc(CC(=O)N[C@@H](CC(C)C)c2ccccc2N2CCCCC2)ccc1C(=O)O | inactive | –
